Screening results from PubChem.
Compounds with a hit are over-represented: about 2.4% of the library has one in this group of screens.
FEN1 inhibitor = qHTS Assay for the Inhibitors of Human Flap endonuclease 1 (FEN1); P39748; Recombinant FEN1 flap cleavage, fluorescence, 15 min; Potency, µM (titrated, usually from 114 µM), for inactives: at the highest dose activity change, negative = inhibition, usual class: inhibitors; hit rate 0.35% among 390,000; note: % is set by controls: 0 for no effect and ±100 for the full control effect; nearly all actives have a fitted effect of over 65% in size
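FEN1 at 10 nM, compound pretreatment for 15 min (room temperature), 50 nM final substrate to initiate; endpoint reads at 0 and 15 min; DMSO-only plates used as vehicle background.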
POLH inh = qHTS for Inhibitors of Polymerase Eta | Potency, µM (titrated, usually from 114 µM), for inactives: at the highest dose activity change, negative = inhibition, actives largely listed as inhibitors | AID 588591, 2011 | hit rate 1.2% among 390,000 | recombinant Pol eta, fluorescent DNA replication assay; note: % is set by controls: 0 for no effect and ±100 for the full control effect
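Fluorescent replication assay: 50 nM final substrate added after a 15 min room-temperature compound preincubation with 10 nM enzyme. Signal taken at 0 min and again at 10 min.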
Pol kappa inh = qHTS for Inhibitors of Polymerase Kappa; DNA polymerase kappa (Homo sapiens), Q9UBT6; purified Pol kappa, fluorescent DNA synthesis assay, 10 min; Potency, µM (titrated, usually from 107 µM), for the others: at the highest dose activity, negative = inhibition, usual class: inhibitors; hit rate 0.53% among 400,000; note: % is set by controls: 0 for no effect and ±100 for the full control effect
Target sequence (Q9UBT6 whole entry, looked up): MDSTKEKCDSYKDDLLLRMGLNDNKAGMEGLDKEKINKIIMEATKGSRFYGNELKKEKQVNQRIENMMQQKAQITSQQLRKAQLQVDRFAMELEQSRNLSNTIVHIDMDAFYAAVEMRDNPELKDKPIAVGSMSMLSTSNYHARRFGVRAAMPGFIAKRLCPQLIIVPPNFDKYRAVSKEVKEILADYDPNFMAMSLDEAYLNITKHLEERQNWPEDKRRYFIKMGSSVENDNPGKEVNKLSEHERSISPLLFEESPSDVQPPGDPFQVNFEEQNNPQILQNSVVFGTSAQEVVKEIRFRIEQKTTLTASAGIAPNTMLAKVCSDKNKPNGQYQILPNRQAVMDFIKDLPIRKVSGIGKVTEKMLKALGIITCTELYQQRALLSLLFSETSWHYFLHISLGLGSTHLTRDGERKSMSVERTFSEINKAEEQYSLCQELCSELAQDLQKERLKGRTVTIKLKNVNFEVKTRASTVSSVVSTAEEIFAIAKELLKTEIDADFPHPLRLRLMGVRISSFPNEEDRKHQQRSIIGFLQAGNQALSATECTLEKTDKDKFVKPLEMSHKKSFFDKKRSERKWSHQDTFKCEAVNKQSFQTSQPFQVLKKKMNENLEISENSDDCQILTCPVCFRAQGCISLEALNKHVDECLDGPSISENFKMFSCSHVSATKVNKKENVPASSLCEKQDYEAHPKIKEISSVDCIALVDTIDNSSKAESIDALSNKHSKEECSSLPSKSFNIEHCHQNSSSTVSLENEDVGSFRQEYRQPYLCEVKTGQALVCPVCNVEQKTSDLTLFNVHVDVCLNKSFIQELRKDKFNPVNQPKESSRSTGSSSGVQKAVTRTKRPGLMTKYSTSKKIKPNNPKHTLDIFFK
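Activity was followed as the change in fluorescence between reads at 0 and 10 min after starting the reaction with 50 nM substrate. Beforehand, 10 nM polymerase had been preincubated with compound for 15 min at room temperature.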
Pol iota inh = qHTS for Inhibitors of Polymerase Iota | Potency, µM (top dose mostly 115 µM), for the others: at the highest dose activity, negative = inhibition, hits mostly inhibitors | hit rate 1% among 390,000 | DNA polymerase iota (Homo sapiens), Q9UNA4 | Pol iota fluorescent replication assay, 10 min
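Fluorescent replication assay read twice, at 0 min and 10 min after adding 50 nM (final) substrate. Enzyme (10 nM) and compounds were first incubated 15 min at room temperature; enzyme-free buffer wells were negative controls.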
Pol beta inh = qHTS Assay for Inhibitors of DNA Polymerase Beta; Pol beta primer extension/strand displacement, fluorescence kinetic; Potency, µM (series often up to 114 µM), without a hit: at the highest dose activity change, negative = inhibition, actives largely listed as inhibitors; hit rate 1.3% among 340,000; AID 485314, 2010; note: % is set by controls: 0 for no effect and ±100 for the full control effect
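Enzyme-only controls used 10 nM Pol beta; buffer lacking enzyme served as negative control. Compound preincubated 15 min, then 50 nM substrate added; 0 and 10 min reads at room temperature.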
WRN inhibitor = qHTS for Inhibitors of WRN Helicase. WRN helicase unwinding, fluorescent forked duplex, kinetic. hit rate 0.46% among 360,000. Potency, µM (titrated, usually from 114 µM), without a hit: at the top dose activity change, negative = inhibition, usual class: inhibitors. AID 651768, 2012. Bifunctional 3'-5' exonuclease/ATP-dependent helicase WRN (Homo sapiens), Q14191; note: % is set by controls: 0 for no effect and ±100 for the full control effect; nearly all actives have a fitted effect of over 55% in size
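WRN at 20 nM final was preincubated with compound for 15 min at room temperature; reaction started with 100 nM forked duplex oligonucleotide carrying fluorophore and quencher plus 2 mM ATP (final). Unwinding followed kinetically by red fluorescence (ex 525/em 598 nm).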
* hit, by the source's call; ? = inconclusive; . = not tested or not shown; [ ] = another dose, or the depositor's remark. Calls come from the whole dose curve; as a rule, active = well fitted curve in the direction sought with a large enough effect; inconclusive = small, poorly fitted or top-dose-only effect, or another doubt; inactive = no such curve, though single readings can be large; an effect the other way counts as inactive or inconclusive. Potency is the fitted concentration of half-maximal effect.

SMILES	FEN1 inhibitor	POLH inh	Pol kappa inh	Pol iota inh	Pol beta inh	WRN inhibitor
CCOC(=O)c1ccc2c(c1)n(CC)c(/C=C/N(C)c1ccccc1)[n+]2CC	-10%	-13%	-15%	17%	-25%	9%
COc1ccc(S(=O)(=O)Nc2ccccc2C(=O)NCc2ccco2)cc1	-2%	-15%	-1%	?	-14%	-9%
O=C(O)Cn1cc(/C=N/NC(=O)c2cc3cc(Br)ccc3o2)c2ccccc21	-27%	-22%	-25%	71µM*	?	?
O=C(NCc1cccs1)c1ccc(CSc2nc3ccncc3n2Cc2ccccc2F)cc1	3%	-17%	8%	22%	39%	.
O=c1c(-c2ccco2)nc2ccccc2n1C(c1ccccn1)c1nc2ccccc2[nH]1 (stereo not given)	.	.	.	.	.	-1%
CCOC(=O)c1c(C)[nH]c(C)c1S(=O)(=O)N(C)CC(=O)Nc1ccccc1F	14%	-9%	45µM*	50µM*	-1%	8%[11.6 µM]
Cc1[nH]n(-c2ccc(Br)cc2)c(=O)c1C=Nc1ccc(S(=O)(=O)Nc2nccs2)cc1	16%	45µM*	-17%	?	?	-19%[57.1 µM]
CCOC(=O)c1cc2c(=O)n3ccccc3nc2n(Cc2ccco2)c1=NC(=O)c1ccccc1Br	?	?	89µM*	14µM*	?	.
Clc1ccc(/C=C/c2ccncc2)cc1Cl	-3%	.	0%	1%	.	.
COc1ccc(CN2C(=O)Cc3c2nc(N)c2c(N)nc(N4CCOCC4)c(C#N)c32)cc1	-27%	?	0%	7.9µM*	19%	8%
COc1ccc(C(c2c(C)[nH]n(-c3ccccc3)c2=O)c2c(C)[nH]n(-c3ccccc3)c2=O)cc1OC	?	-5%	-12%	1.3µM*	32%	?
O=C(O)CSc1ncnc2nc[nH]c12	-1%	0%	5%	8%	12%	-4%
COc1ccc(N(CCN2C(=O)c3ccccc3C2=O)C(=O)c2cccc([N+](=O)[O-])c2)cc1	-7%	?	3%[60.1 µM]	-15%	0.16µM*	0%
Cc1ccc2c(Cl)cc(Cl)c(OCC(=O)NCc3ccco3)c2n1	.	.	.	.	13µM*	.
O=c1[nH]c2cc3c(cc2cc1CN(Cc1cccnc1)Cc1nnnn1Cc1ccco1)OCCO3	?	?	89µM*	16µM*	40µM*	56µM*
CC(=O)c1c(C)oc2c(Br)cc(NS(=O)(=O)c3ccc(Br)cc3)cc12	13%	-25%	-3%[60.1 µM]	79µM*	?	.
O=C(O)c1ccc(S(=O)(=O)c2ccccc2C(=O)O)c([N+](=O)[O-])c1	12%	8%	-2%	-15%	?	2%
COc1ccc(CNC(=O)Nc2ccc(C)cc2)cc1	-3%	-10%	-21%	-6%	-23%	-2%
Cc1cc(=O)oc2cc(O[C@@H]3O[C@H](C(=O)O)[C@@H](O)[C@H](O)[C@H]3O)ccc12	.	.	-5%[19.4 µM]	.	.	.
CC(=O)C1=C(c2ccccc2)NC(=O)NC1c1ccc(O)c(O)c1 (stereo not given)	-17%	?	79µM*	40µM*	4µM*	-14%
CCc1nnc(N/N=C/c2ccc(N3CCC(C)CC3)c([N+](=O)[O-])c2)n1N	-8%	-14%	-25%	8.9µM*	0%	-1%[11.6 µM]
CCOc1ccc(-n2c(SCC(=O)N3CCCCC3)nc3c([nH]c4ccccc43)c2=O)cc1	-5%	-9%	-2%[60.1 µM]	25%	-14%	.
O=C1c2ccc(Oc3cccc([N+](=O)[O-])c3)cc2C(=O)N1c1ccccn1	-18%	1%	-2%	-26%	-1%	4%
CCCCCCCCCCCCCCCC[n+]1ccc(CC(O)c2c(C)[nH]c3ccccc23)c2ccccc21 (stereo not given)	50µM*	.	64%	118%	.	.
Cc1ccc(C)c(NC(=O)CSc2ncnc3nc[nH]c23)c1	-17%	-1%	5%	?	8%	0%
SMILES	FEN1 inhibitor	POLH inh	Pol kappa inh	Pol iota inh	Pol beta inh	WRN inhibitor
CCc1ccc(C(=O)c2cn(CC(=O)Nc3cc(OC)cc(OC)c3)c3ccc(CC)cc3c2=O)cc1	17%	-9%	-13%	18%	-8%	.
Fc1ccc(-c2cc(-c3nc(-c4cccc(Cl)c4)no3)[nH]n2)cc1	1%	0%	-24%	-8%	-8%	.
COc1ccc(/C=N/NC(=O)c2[nH]c3ccc(Br)cc3c2-c2ccccc2)c(C(=O)O)c1OC	?	32µM*	2%	?	?	?
O=[N+]([O-])c1cc([N+](=O)[O-])c2nonc2c1Nc1ccccc1O	-7%	-16%	-7%	50%	-2%	-11%
CS(=O)(=O)N1CCN(c2ccc([N+](=O)[O-])c(NCc3ccccc3)c2)CC1	0%	-12%	-3%	-2%	5%	6%
O=C(Oc1cc(=O)oc2c1c(=O)n1c3c(cccc23)CC1)c1ccccc1	?	-12%	-8%	?	40µM*	-25%
COc1ccc(N(C(=O)c2cccc(C)c2)S(=O)(=O)c2ccc(C)cc2)cc1	6%	-18%	-1%	11%	-11%	.
O=C(/C=C/c1ccccc1)c1ccccc1	-13%	?	-19%	22µM*	46%	-17%[57.1 µM]
O=C(CSc1nc2c([nH]c3ccccc32)c(=O)n1-c1cccc(C(F)(F)F)c1)N1CCCC1	-10%	-13%	-2%[60.1 µM]	8%	29%	.
Cc1ccc(C(=O)O)cc1NC(=O)c1nsc2ccccc12	-9%	.	-31%	?	79µM*	.
CC12CCC(C/C1=N\N=C1\NC(=O)/C(=C\c3ccc(Cl)cc3)S1)C2(C)C (stereo not given)	?	50µM*	-3%	4%	11%	?
Cc1cc([N+](C)(C)C)cc(C)c1/C=C/c1ccnc2ccccc12	22µM*	.	?	?	.	.
Cc1ccnc2nc(C(=O)OCC(=O)c3ccc(NC(=O)CC(C)C)cc3)nn12	-11%	?	-38%	?	.	-15%
O=C(CSc1nc2scc(-c3ccco3)c2c(=O)n1-c1ccccc1)N1CCOCC1	-16%	-10%	-13%	-2%[58.9 µM]	16%	-3%
CCc1ccc(OCCCSc2nc(-c3ccc(C(C)(C)C)cc3)nc3cc(=O)[nH]n23)cc1	?	.	-26%	?	18µM*	.
CCOc1ccccc1-n1nnnc1SCC(=O)NC(=O)NCc1ccco1	7%	?	?	?	22µM*	-15%[57.1 µM]
O=C(NCc1ccco1)c1cccs1	-3%	?	-15%	?	-10%	-33%[57.1 µM]
N.N.O=C(O)C1(C(=O)O)CCC1.[Pt]	.	-3%[57.1 µM]	22µM*	-7%[58.9 µM]	8%[57.1 µM]	.
CCOc1ccc(NC(=O)CSc2nc(-c3ccc(OC)cc3)nc3c2Cc2c(CO)cnc(C)c2O3)cc1	15%	-2%	-3%	?	40µM*	.
